# Measurements: paper PMC11006913
# What was measured:
# Assay in all cases: PBM; 200 nM protein, PBS
# Settings in all cases: dsDNA, one strand shown
# NKX2-5 [1] = biological target: NKX2-5 (Homo sapiens, UniProt P52952 125-210, R139K)
# NKX2-5 [2] = biological target: NKX2-5 (Homo sapiens, UniProt P52952 125-210)
# HOXD13 [3] = biological target: HOXD13 (Homo sapiens, UniProt P35453 263-343, T313R)
# HOXD13 [4] = biological target: HOXD13 (Homo sapiens, UniProt P35453 263-343)
# HOXD13 [5] = biological target: HOXD13 (Homo sapiens, UniProt P35453 263-343, T313A)
# NKX3-2 [6] = biological target: NKX3-2 (Homo sapiens, UniProt P78367 192-278, P234S)
# NKX3-2 [7] = biological target: NKX3-2 (Homo sapiens, UniProt P78367 192-278)
# NKX2-6 = biological target: T1, NKX2-6 (Homo sapiens, UniProt A6NCS4 118-204, R150C)
# T1 sequence: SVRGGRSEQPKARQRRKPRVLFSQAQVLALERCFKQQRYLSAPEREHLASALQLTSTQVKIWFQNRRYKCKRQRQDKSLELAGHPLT
# Chain of HOXD13 (Homo sapiens, UniProt P35453 263-343) (P35453 263-343): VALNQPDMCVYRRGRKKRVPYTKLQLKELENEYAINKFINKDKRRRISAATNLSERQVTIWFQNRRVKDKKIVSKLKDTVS
# Chain of NKX2-5 (Homo sapiens, UniProt P52952 125-210, R139K) (P52952 125-210 R139K): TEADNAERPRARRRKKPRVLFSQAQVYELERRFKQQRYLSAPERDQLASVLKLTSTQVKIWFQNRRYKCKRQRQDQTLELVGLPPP
# Chain of HOXD13 (Homo sapiens, UniProt P35453 263-343, T313A) (P35453 263-343 T313A): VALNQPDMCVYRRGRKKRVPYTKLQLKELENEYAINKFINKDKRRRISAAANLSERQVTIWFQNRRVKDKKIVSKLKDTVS
# Chain of NKX2-5 (Homo sapiens, UniProt P52952 125-210) (P52952 125-210): as the sequence (P52952 125-210 R139K) above, with K15R counted along it
# Chain of HOXD13 (Homo sapiens, UniProt P35453 263-343, T313R) (P35453 263-343 T313R): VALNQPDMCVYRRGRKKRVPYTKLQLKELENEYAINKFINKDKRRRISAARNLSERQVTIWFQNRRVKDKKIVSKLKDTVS
# Chain of NKX3-2 (Homo sapiens, UniProt P78367 192-278, P234S) (P78367 192-278 P234S): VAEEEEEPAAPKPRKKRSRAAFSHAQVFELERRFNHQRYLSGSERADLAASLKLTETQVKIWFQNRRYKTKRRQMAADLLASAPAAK
# Chain of NKX3-2 (Homo sapiens, UniProt P78367 192-278) (P78367 192-278): as the sequence (P78367 192-278 P234S) above, with S43P counted along it
sequence,measurement,setting,value
AGGCGAGC,binding signal,NKX2-5 [1],"9.02 upbm affinity estimate (log intensity, higher = more binding, comparable within an allelic series)"
same,binding signal,NKX2-5 [2],"8.95 upbm affinity estimate (log intensity, higher = more binding, comparable within an allelic series)"
CCCTTGAC,binding signal,NKX2-5 [1],"11.1 upbm affinity estimate (log intensity, higher = more binding, comparable within an allelic series)"
same,binding signal,NKX2-5 [2],"11.1 upbm affinity estimate (log intensity, higher = more binding, comparable within an allelic series)"
ATTAATGA,binding signal,HOXD13 [3],"10.7 upbm affinity estimate (log intensity, higher = more binding, comparable within an allelic series)"
same,binding signal,HOXD13 [4],"11.9 upbm affinity estimate (log intensity, higher = more binding, comparable within an allelic series)"
same,binding signal,HOXD13 [5],"11.7 upbm affinity estimate (log intensity, higher = more binding, comparable within an allelic series)"
CAATACTC,binding signal,NKX2-5 [1],"10.2 upbm affinity estimate (log intensity, higher = more binding, comparable within an allelic series)"
same,binding signal,NKX2-5 [2],"10.2 upbm affinity estimate (log intensity, higher = more binding, comparable within an allelic series)"
AACGTGGG,binding signal,NKX2-5 [1],"8.65 upbm affinity estimate (log intensity, higher = more binding, comparable within an allelic series)"
same,binding signal,NKX2-5 [2],"8.69 upbm affinity estimate (log intensity, higher = more binding, comparable within an allelic series)"
ATTAATTA,binding signal,HOXD13 [3],"10.8 upbm affinity estimate (log intensity, higher = more binding, comparable within an allelic series)"
same,binding signal,HOXD13 [4],"11.8 upbm affinity estimate (log intensity, higher = more binding, comparable within an allelic series)"
same,binding signal,HOXD13 [5],"11.6 upbm affinity estimate (log intensity, higher = more binding, comparable within an allelic series)"
TAATTAAA,binding signal,HOXD13 [3],"10.8 upbm affinity estimate (log intensity, higher = more binding, comparable within an allelic series)"
same,binding signal,HOXD13 [4],"11.8 upbm affinity estimate (log intensity, higher = more binding, comparable within an allelic series)"
same,binding signal,HOXD13 [5],"11.7 upbm affinity estimate (log intensity, higher = more binding, comparable within an allelic series)"
CGCGCAGC,binding signal,NKX2-5 [1],"8.7 upbm affinity estimate (log intensity, higher = more binding, comparable within an allelic series)"
same,binding signal,NKX2-5 [2],"8.72 upbm affinity estimate (log intensity, higher = more binding, comparable within an allelic series)"
CCTCTCGA,binding signal,NKX2-5 [1],"11.2 upbm affinity estimate (log intensity, higher = more binding, comparable within an allelic series)"
same,binding signal,NKX2-5 [2],"11.3 upbm affinity estimate (log intensity, higher = more binding, comparable within an allelic series)"
AACGGTGG,binding signal,NKX2-5 [1],"9.06 upbm affinity estimate (log intensity, higher = more binding, comparable within an allelic series)"
same,binding signal,NKX2-5 [2],"8.98 upbm affinity estimate (log intensity, higher = more binding, comparable within an allelic series)"
ATTAATTG,binding signal,HOXD13 [3],"10.7 upbm affinity estimate (log intensity, higher = more binding, comparable within an allelic series)"
TAATTATA,binding signal,HOXD13 [3],"10.7 upbm affinity estimate (log intensity, higher = more binding, comparable within an allelic series)"
CCACTAGA,binding signal,NKX2-5 [1],"11.3 upbm affinity estimate (log intensity, higher = more binding, comparable within an allelic series)"
same,binding signal,NKX2-5 [2],"11.2 upbm affinity estimate (log intensity, higher = more binding, comparable within an allelic series)"
AATTAATA,binding signal,HOXD13 [3],"10.9 upbm affinity estimate (log intensity, higher = more binding, comparable within an allelic series)"
same,binding signal,HOXD13 [4],"11.7 upbm affinity estimate (log intensity, higher = more binding, comparable within an allelic series)"
same,binding signal,HOXD13 [5],"11.7 upbm affinity estimate (log intensity, higher = more binding, comparable within an allelic series)"
CACTACAC,binding signal,NKX2-5 [1],"10.6 upbm affinity estimate (log intensity, higher = more binding, comparable within an allelic series)"
same,binding signal,NKX2-5 [2],"10.7 upbm affinity estimate (log intensity, higher = more binding, comparable within an allelic series)"
GCAACGCA,binding signal,NKX2-5 [1],"9.03 upbm affinity estimate (log intensity, higher = more binding, comparable within an allelic series)"
same,binding signal,NKX2-5 [2],"8.99 upbm affinity estimate (log intensity, higher = more binding, comparable within an allelic series)"
CGACACTC,binding signal,NKX2-5 [1],"10.6 upbm affinity estimate (log intensity, higher = more binding, comparable within an allelic series)"
same,binding signal,NKX2-5 [2],"10.5 upbm affinity estimate (log intensity, higher = more binding, comparable within an allelic series)"
ACTTATCG,binding signal,NKX2-5 [1],"11.2 upbm affinity estimate (log intensity, higher = more binding, comparable within an allelic series)"
same,binding signal,NKX2-5 [2],"11.2 upbm affinity estimate (log intensity, higher = more binding, comparable within an allelic series)"
GGTAATTA,binding signal,NKX3-2 [6],"11.7 upbm affinity estimate (log intensity, higher = more binding, comparable within an allelic series)"
same,binding signal,NKX3-2 [7],"11.7 upbm affinity estimate (log intensity, higher = more binding, comparable within an allelic series)"
CGGCGAAC,binding signal,NKX2-5 [1],"8.65 upbm affinity estimate (log intensity, higher = more binding, comparable within an allelic series)"
same,binding signal,NKX2-5 [2],"8.62 upbm affinity estimate (log intensity, higher = more binding, comparable within an allelic series)"
AATCTTGA,binding signal,NKX2-5 [1],"10.5 upbm affinity estimate (log intensity, higher = more binding, comparable within an allelic series)"
same,binding signal,NKX2-5 [2],"10.5 upbm affinity estimate (log intensity, higher = more binding, comparable within an allelic series)"
GTTAATTA,binding signal,HOXD13 [3],"10.7 upbm affinity estimate (log intensity, higher = more binding, comparable within an allelic series)"
same,binding signal,HOXD13 [5],"11.6 upbm affinity estimate (log intensity, higher = more binding, comparable within an allelic series)"
CTAATTAA,binding signal,HOXD13 [3],"10.8 upbm affinity estimate (log intensity, higher = more binding, comparable within an allelic series)"
same,binding signal,HOXD13 [4],"11.8 upbm affinity estimate (log intensity, higher = more binding, comparable within an allelic series)"
same,binding signal,HOXD13 [5],"11.6 upbm affinity estimate (log intensity, higher = more binding, comparable within an allelic series)"
GGCAGGCC,binding signal,NKX2-6,"9.24 upbm affinity estimate (log intensity, higher = more binding, comparable within an allelic series)"
same,binding signal,HOXD13 [3],"9.41 upbm affinity estimate (log intensity, higher = more binding, comparable within an allelic series)"
same,binding signal,HOXD13 [4],"9.41 upbm affinity estimate (log intensity, higher = more binding, comparable within an allelic series)"
same,binding signal,HOXD13 [5],"9.35 upbm affinity estimate (log intensity, higher = more binding, comparable within an allelic series)"
CTAATTGA,binding signal,NKX3-2 [6],"11.5 upbm affinity estimate (log intensity, higher = more binding, comparable within an allelic series)"
same,binding signal,NKX3-2 [7],"11.6 upbm affinity estimate (log intensity, higher = more binding, comparable within an allelic series)"
